{
  "source": "PubChem BioAssay (NCATS)",
  "key": {"[1]": {"system": "Zika virus NS2B-NS3 protease (linked construct)", "experiment": "Confirmatory screen NINDS AMC qHTS for Zika virus inhibitors (AID 1347152); further: potency means the concentration at half of the fitted maximal effect; nearly all actives have a fitted effect of over 70% in size", "outline": "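Enzyme (1 nM, linked construct) was preincubated with compound for 15 minutes at room temperature in 10 mM Tris-HCl pH 8.0 with 0.01% Tween 20. Bz-Nle-Lys-Arg-Arg-AMC was then added to 10 microM, and AMC fluorescence was recorded immediately and after 15 minutes.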"}, "[2]": {"system": "Zika virus NS2B-NS3 protease (linked)", "experiment": "384 well plate NINDS AMC confirmatory qHTS for Zika virus inhibitors (AID 1347163); further: potency means the concentration at half of the fitted maximal effect; nearly all actives have a fitted effect of over 50% in size", "outline": "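Fluorescence at 355/460 nm was read after 25 minutes of cleavage of 30 microM Ac-VKTGKR-AMC at room temperature, in the dark. Before substrate addition, compounds (up to 1 mM final) sat ~15 minutes with 5, 30 or 60 nM linked protease. Signals were normalized to no-enzyme and no-inhibitor wells.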"}, "[3]": {"target": "ATP-dependent 6-phosphofructokinase (Trypanosoma brucei brucei) (UniProt O15648)", "sequence (O15648 whole entry, looked up)": "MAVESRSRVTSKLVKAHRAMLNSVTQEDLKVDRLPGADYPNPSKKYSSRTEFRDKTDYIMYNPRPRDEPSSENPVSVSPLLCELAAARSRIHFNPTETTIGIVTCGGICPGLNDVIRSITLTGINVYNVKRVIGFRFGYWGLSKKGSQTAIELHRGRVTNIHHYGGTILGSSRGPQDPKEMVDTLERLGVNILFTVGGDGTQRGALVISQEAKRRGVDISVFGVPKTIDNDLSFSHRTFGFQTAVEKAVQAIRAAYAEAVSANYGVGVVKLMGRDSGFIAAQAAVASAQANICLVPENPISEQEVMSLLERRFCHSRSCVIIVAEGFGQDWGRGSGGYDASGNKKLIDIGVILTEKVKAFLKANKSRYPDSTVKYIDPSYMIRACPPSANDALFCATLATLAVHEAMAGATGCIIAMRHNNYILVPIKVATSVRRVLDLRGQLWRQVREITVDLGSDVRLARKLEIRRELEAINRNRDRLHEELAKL", "experiment": "qHTS Assay to Find Inhibitors of T. brucei phosphofructokinase: hit validation (AID 492961)", "outline": "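Luminescence from ADP-Glo reports ADP generated as T. brucei PFK (1.25 nM) phosphorylates 0.5 mM fructose-6-phosphate using 0.1 mM ATP. Reactions ran 45 min at room temperature, pH 8.0.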"}, "AS120": {"system": "AS120", "experiment": "qHTS profiling for inhibitors of Plasmodium falciparum proliferation (AID 504749); further: nearly all actives have a fitted effect of over 60% in size", "conditions": "P. falciparum in erythrocytes, SYBR Green DNA, 72 h; series mostly up to 28.7 µM", "outline": "(§1)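 Each compound contacts P. falciparum-infected red blood cells for 72 h at 37 C; lysis buffer (Tris, EDTA, saponin, Triton X, SYBR Green I) is added and fluorescence measured next morning; values normalized to controls.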"}, "CP185": {"system": "CP185", "experiment": "qHTS profiling for inhibitors of Plasmodium falciparum proliferation (AID 504749)", "conditions": "P. falciparum in erythrocytes, SYBR Green DNA, 72 h; series mostly up to 28.7 µM", "outline": "as §1"}, "CP192": {"system": "CP192", "experiment": "qHTS profiling for inhibitors of Plasmodium falciparum proliferation (AID 504749)", "conditions": "P. falciparum in erythrocytes, SYBR Green DNA, 72 h; series mostly up to 28.7 µM", "outline": "as §1"}, "CP194": {"system": "CP194", "experiment": "qHTS profiling for inhibitors of Plasmodium falciparum proliferation (AID 504749)", "conditions": "P. falciparum in erythrocytes, SYBR Green DNA, 72 h; series mostly up to 28.7 µM", "outline": "as §1"}, "CP201": {"system": "CP201", "experiment": "qHTS profiling for inhibitors of Plasmodium falciparum proliferation (AID 504749)", "conditions": "P. falciparum in erythrocytes, SYBR Green DNA, 72 h; series mostly up to 28.7 µM", "outline": "as §1"}, "CP203": {"system": "CP203", "experiment": "qHTS profiling for inhibitors of Plasmodium falciparum proliferation (AID 504749)", "conditions": "P. falciparum in erythrocytes, SYBR Green DNA, 72 h; series mostly up to 28.7 µM", "outline": "as §1"}, "CP247": {"system": "CP247", "experiment": "qHTS profiling for inhibitors of Plasmodium falciparum proliferation (AID 504749)", "conditions": "P. falciparum in erythrocytes, SYBR Green DNA, 72 h; series mostly up to 28.7 µM", "outline": "as §1"}, "DFO2036": {"system": "DFO2036", "experiment": "qHTS profiling for inhibitors of Plasmodium falciparum proliferation (AID 504749)", "conditions": "P. falciparum in erythrocytes, SYBR Green DNA, 72 h; series mostly up to 28.7 µM", "outline": "as §1"}, "PC49": {"system": "PC49", "experiment": "qHTS profiling for inhibitors of Plasmodium falciparum proliferation (AID 504749)", "conditions": "P. falciparum in erythrocytes, SYBR Green DNA, 72 h; series mostly up to 28.7 µM", "outline": "as §1"}, "[4]": {"experiment": "qHTS profiling of the MIPE4 collection as inhibitors of Plasmodium falciparum (3D7) proliferation (AID 743344; call rule not given here)", "conditions": "P. falciparum 3D7 in erythrocytes, SYBR Green DNA fluorescence, 72 h; at 28.5 µM (top of the series)", "outline": "(§2)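 Parasite DNA was quantified by SYBR Green I fluorescence (ex 485, em 535 nm) after overnight lysis in saponin/Triton buffer at room temperature. Cultures at 0.3% parasitemia and 2.5% hematocrit were first exposed to compound for 72 h at 37 C; signals were normalised to artemisinin (0.29 uM) and vehicle wells.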"}, "[5]": {"experiment": "qHTS profiling of the MIPE4 collection as inhibitors of Plasmodium falciparum (DD2) proliferation (AID 743345; call rule not given here)", "conditions": "P. falciparum Dd2 in erythrocytes, SYBR Green DNA, 72 h; at 28.5 µM (top of the series)", "outline": "as §2"}, "[6]": {"experiment": "qHTS profiling of the MIPE4 collection as inhibitors of Plasmodium falciparum (DD2) proliferation (Rep 2) (AID 743346; call rule not given here)", "conditions": "P. falciparum Dd2 in erythrocytes, SYBR Green DNA, 72 h; at 28.5 µM (top of the series)", "outline": "as §2"}, "[7]": {"experiment": "qHTS profiling of the MIPE4 collection as inhibitors of Plasmodium falciparum (HB3) proliferation (AID 743347; call rule not given here)", "conditions": "P. falciparum HB3 in erythrocytes, SYBR Green DNA, 72 h; at 28.5 µM (top of the series)", "outline": "as §2"}, "[8]": {"target": "Rap guanine nucleotide exchange factor 3 (Homo sapiens) (UniProt O95398)", "sequence (O95398 whole entry, looked up)": "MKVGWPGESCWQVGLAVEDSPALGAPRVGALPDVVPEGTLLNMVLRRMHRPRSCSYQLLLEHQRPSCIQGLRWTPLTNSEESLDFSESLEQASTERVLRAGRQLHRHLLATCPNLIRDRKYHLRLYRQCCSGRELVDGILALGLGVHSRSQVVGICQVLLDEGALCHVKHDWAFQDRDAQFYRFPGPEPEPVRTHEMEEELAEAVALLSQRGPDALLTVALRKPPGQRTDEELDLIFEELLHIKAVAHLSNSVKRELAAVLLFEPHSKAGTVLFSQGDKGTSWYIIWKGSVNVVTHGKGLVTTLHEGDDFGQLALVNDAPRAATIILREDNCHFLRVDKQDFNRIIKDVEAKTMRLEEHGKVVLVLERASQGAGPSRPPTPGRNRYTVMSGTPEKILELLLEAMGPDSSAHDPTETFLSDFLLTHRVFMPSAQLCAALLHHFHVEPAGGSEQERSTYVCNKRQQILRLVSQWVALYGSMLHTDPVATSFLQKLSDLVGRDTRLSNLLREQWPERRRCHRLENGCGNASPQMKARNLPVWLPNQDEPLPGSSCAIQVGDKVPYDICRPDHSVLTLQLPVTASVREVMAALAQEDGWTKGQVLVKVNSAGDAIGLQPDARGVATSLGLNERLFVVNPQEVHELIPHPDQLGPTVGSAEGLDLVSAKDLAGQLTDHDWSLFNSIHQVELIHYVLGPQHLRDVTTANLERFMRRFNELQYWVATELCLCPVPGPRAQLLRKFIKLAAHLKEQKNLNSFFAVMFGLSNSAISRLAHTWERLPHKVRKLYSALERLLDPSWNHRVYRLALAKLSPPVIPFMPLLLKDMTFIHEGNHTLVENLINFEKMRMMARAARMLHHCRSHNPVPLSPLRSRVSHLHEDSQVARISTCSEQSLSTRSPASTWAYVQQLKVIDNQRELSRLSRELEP", "experiment": "Confirmatory qHTS for agonist of cAMP-regulated guanine nucleotide exchange factor 3 (EPAC1) (AID 1645881)"}, "[9]": {"target": "Rap guanine nucleotide exchange factor 4 (Homo sapiens) (UniProt Q8WZA2)", "sequence (Q8WZA2 whole entry, looked up)": "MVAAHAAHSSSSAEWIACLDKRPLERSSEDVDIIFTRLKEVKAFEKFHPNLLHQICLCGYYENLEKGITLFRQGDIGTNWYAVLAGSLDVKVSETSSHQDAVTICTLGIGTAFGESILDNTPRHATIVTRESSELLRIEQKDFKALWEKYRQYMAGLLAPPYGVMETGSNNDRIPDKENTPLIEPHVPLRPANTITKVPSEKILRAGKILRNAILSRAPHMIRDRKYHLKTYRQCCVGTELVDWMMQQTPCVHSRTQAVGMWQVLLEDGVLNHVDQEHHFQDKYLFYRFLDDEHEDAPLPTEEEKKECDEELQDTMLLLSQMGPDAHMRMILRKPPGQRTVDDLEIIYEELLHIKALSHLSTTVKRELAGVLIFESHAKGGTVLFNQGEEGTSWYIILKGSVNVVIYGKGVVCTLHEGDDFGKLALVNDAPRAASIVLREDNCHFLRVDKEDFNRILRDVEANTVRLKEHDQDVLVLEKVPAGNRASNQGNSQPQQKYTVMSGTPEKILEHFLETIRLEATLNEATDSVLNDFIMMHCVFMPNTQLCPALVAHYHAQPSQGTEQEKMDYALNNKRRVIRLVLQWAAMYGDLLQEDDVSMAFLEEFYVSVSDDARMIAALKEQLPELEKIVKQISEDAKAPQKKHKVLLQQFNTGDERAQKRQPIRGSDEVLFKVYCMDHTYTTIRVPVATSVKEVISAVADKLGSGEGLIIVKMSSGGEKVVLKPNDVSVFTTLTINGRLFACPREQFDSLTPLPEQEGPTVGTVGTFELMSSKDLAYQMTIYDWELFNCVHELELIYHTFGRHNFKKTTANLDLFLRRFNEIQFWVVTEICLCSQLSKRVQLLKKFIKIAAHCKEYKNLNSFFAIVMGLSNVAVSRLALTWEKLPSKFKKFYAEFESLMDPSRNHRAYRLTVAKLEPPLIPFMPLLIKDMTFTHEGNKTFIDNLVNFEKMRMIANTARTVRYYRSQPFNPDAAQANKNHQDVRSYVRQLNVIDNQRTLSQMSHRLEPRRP", "experiment": "Confirmatory qHTS for agonist of cAMP-regulated guanine nucleotide exchange factor 4 (EPAC2) (AID 1645884)"}, "[10]": {"experiment": "Counterscreen qHTS for small molecule stabilizers of the endoplasmic reticulum resident proteome: GLuc-NoTag assay (AID 1508627)", "outline": "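Counterscreen line: SH-SY5Y-GLuc-NoTag. Seed, 5 h; compound, 19 h; thapsigargin 100 nM, 4 h; 37C/5% CO2. Readout: secreted GLuc luminescence, coelenterazine 0.07x final, no lysis.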"}, "[11]": {"target": "Cytochrome P450 2C9 (Homo sapiens) (UniProt P11712)", "sequence (P11712 whole entry, looked up)": "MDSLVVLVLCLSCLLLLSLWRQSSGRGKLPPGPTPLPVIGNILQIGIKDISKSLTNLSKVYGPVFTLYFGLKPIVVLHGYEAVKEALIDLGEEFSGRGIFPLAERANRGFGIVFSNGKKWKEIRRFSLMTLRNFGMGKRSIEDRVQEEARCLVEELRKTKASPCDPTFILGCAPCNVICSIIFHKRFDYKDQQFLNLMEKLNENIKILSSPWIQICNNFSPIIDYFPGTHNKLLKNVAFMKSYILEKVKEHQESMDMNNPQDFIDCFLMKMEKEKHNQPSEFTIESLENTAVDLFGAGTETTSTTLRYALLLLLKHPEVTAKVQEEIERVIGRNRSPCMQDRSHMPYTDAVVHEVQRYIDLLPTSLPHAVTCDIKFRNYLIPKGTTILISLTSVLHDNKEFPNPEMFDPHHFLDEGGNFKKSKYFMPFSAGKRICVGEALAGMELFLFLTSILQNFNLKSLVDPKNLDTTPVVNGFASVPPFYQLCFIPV", "experiment": "qHTS Assay for Inhibitors and Substrates of Cytochrome P450 2C9 (AID 883)", "outline": "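10nM CYP2C9 + 100uM Luciferin-H (=KM), 25mM KPO4; cpd 10 min 37C; NADPH regen, 60 min 37C; stop/detect with P450 Glo-Buffer 20 min; luminescence. Norm. to 57uM sulphaphenazole as full inhibition.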"}},
  "note": "Inconclusive results are not listed. Where a call stands in place of a potency, no number is given. Calls of active or inactive are those of the source. Unless noted, the call rests on the fitted dose curve; in most records, active means well fitted curve in the direction sought with a large enough effect; inconclusive means small, poorly fitted or top-dose-only effect, or another doubt; inactive means no such curve, though single readings can be large; an effect the other way counts as inactive or inconclusive.",
  "data": [
    {"molecule": "CN(Cc1ccc(C(=O)O)cc1)c1ccc(OCc2c(-c3c(Cl)cccc3Cl)noc2C2CC2)nc1C(F)(F)F", "values": [
      {"measurement": "Potency", "setting": "[1]", "result": "13.9 µM (active)"},
      {"measurement": "Potency", "setting": "[2]", "result": "3.98 µM (active)"}
    ]},
    {"molecule": "CCCCC(=O)N(Cc1ccc(-c2ccccc2-c2nn[nH]n2)cc1)C(C(=O)O)C(C)C", "note": "(stereo not drawn)", "values": [
      {"measurement": "outcome", "setting": "[3]", "result": "inactive"},
      {"measurement": "Potency", "setting": "AS120", "result": "inactive"},
      {"measurement": "Potency", "setting": "CP185", "result": "inactive"},
      {"measurement": "Potency", "setting": "CP192", "result": "inactive"},
      {"measurement": "Potency", "setting": "CP194", "result": "inactive"},
      {"measurement": "Potency", "setting": "CP201", "result": "inactive"},
      {"measurement": "Potency", "setting": "CP203", "result": "inactive"},
      {"measurement": "Potency", "setting": "CP247", "result": "inactive"},
      {"measurement": "Potency", "setting": "DFO2036", "result": "inactive"},
      {"measurement": "Potency", "setting": "PC49", "result": "inactive"}
    ]},
    {"molecule": "CC1(C)N=C(N)N=C(N)N1c1ccc(Cl)cc1", "values": [
      {"measurement": "parasite growth, % of DMSO control", "setting": "[4]", "result": 5.76, "unit": "%"},
      {"measurement": "parasite growth remaining, % of DMSO control (lower = more inhibition)", "setting": "[5]", "result": 13.5, "unit": "%"},
      {"measurement": "parasite growth, % of control (lower = inhibition)", "setting": "[6]", "result": 19.9, "unit": "%"},
      {"measurement": "growth, % of control", "setting": "[7]", "result": 2.49, "unit": "%"}
    ]},
    {"molecule": "CCC(=O)O[C@H]1CC[C@H]2[C@@H]3CCc4cc(O)ccc4[C@H]3CC[C@]12C", "values": [
      {"measurement": "outcome", "setting": "[8]", "result": "inactive"},
      {"measurement": "outcome", "setting": "[9]", "result": "inactive"}
    ]},
    {"molecule": "O=c1[nH]ccc2c(S(=O)(=O)N3CCCNCC3)cccc12", "values": [
      {"measurement": "Potency", "setting": "[10]", "result": "inactive"}
    ]},
    {"molecule": "O=C(O)c1ccc2c3c1cccc3c(=O)n1c3ccccc3nc21", "values": [
      {"measurement": "Potency", "setting": "[11]", "result": "0.158 µM (active)"},
      {"measurement": "parasite growth, % of DMSO control", "setting": "[4]", "result": 91.8, "unit": "%"},
      {"measurement": "parasite growth remaining, % of DMSO control (lower = more inhibition)", "setting": "[5]", "result": 97.7, "unit": "%"},
      {"measurement": "parasite growth, % of control (lower = inhibition)", "setting": "[6]", "result": 85.8, "unit": "%"},
      {"measurement": "growth, % of control", "setting": "[7]", "result": 60.1, "unit": "%"}
    ]},
    {"molecule": "CS(=O)(=O)CCNCc1nc(-c2ccc3ncnc(Nc4ccc(OCc5cccc(F)c5)c(Cl)c4)c3c2)cs1", "values": [
      {"measurement": "Potency", "setting": "[10]", "result": "inactive"}
    ]},
    {"molecule": "Cc1nc2c(O)cccc2c(=O)[nH]1", "values": [
      {"measurement": "Potency", "setting": "[11]", "result": "3.98 µM (active)"}
    ]},
    {"molecule": "C#C[C@]1(OC(C)=O)CC[C@H]2[C@@H]3CCC4=CC(=O)CC[C@@H]4[C@H]3CC[C@@]21C", "values": [
      {"measurement": "outcome", "setting": "[8]", "result": "inactive"},
      {"measurement": "outcome", "setting": "[9]", "result": "inactive"}
    ]}
  ]
}
